High-throughput results (PubChem)
NPC1 promoter act: qHTS Assay for NPC1 Promoter Activators; AID 485313, 2010; Potency, µM (series often up to 9.22 µM), inactives show at the top dose activation, most hits filed as activators; Huh7 NPC1 promoter luciferase reporter, 24 h; actives 2.4% (n = 320,000); further: % of control where 0% means no effect; nearly all actives have a fitted effect of over 60% in size
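Readout is luciferase luminescence, reflecting NPC1 promoter activation in stably transfected Huh7 cells after 24 h compound exposure at 37 °C in reduced-serum medium with 10% FBS.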
Luc counter: Counterscreen for Luciferase (Kinase-Glo TM) Inhibition | Potency, µM (highest dose often 38.3 µM), inactives show top-dose activity change, negative = inhibition, hits mostly inhibitors | Kinase-Glo luciferase, ATP luminescence, 8 min | AID 1379, 2008 | actives 0.28% (n = 200,000) | Luciferin 4-monooxygenase (Photuris pensylvanica), Q27757; further: on the % scale 0 is the no-effect control and ±100 the full control effect; nearly all actives have a fitted effect of over 60% in size
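Light output from Kinase-Glo luciferase with luciferin and 10 uM ATP in 50 mM imidazole pH 7.2, KCl, MgCl2, Tween 20, BSA; compound pin-delivered, 8-min ambient incubation, then luminescence read.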
Rab9 promoter act: qHTS Assay for Rab9 Promoter Activators | Huh7 Rab9 promoter-luciferase reporter, luminescence, 24 h | Potency, µM (titrated, usually from 9.22 µM), without a hit: at the highest dose activation, negative = inhibition, hits mostly activators | actives 2.8% (n = 320,000) | AID 485297, 2010; further: % of control where 0% means no effect; nearly all actives have a fitted effect of over 60% in size
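Luminescence read-out: Huh7 cells stably expressing Rab9-luciferase, treated 24 h with compound at 37 °C, then lysed with luciferase reagent for 10 min at ambient before reading.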
ELG1 genotox: qHTS screen for small molecules that induce genotoxicity in human embryonic kidney (HEK293T) cells expressing luciferase-tagged ELG1. AID 504466, 2011. actives 1.3% (n = 330,000). HEK293T ELG1-luciferase reporter, luminescence, 16 h. Potency, µM (titrated, usually from 46 µM), inactives show at the top dose activity change, positive = activation, hits mostly activators; further: % of control where 0% means no effect; nearly all actives have a fitted effect of over 60% in size
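HEK293T cells expressing luciferase-tagged ELG1 were exposed to compound or DMSO vehicle for 16 hr at 37 °C and 5% CO2. Luciferase activity was then measured with ONE-Glo after 30 min at room temperature.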
FLuc modulator: qHTS profiling assay for firefly luciferase inhibitor/activator using purifed enzyme and Km concentrations of substrates (counterscreen for miR-21 project); purified FLuc, Km substrates, luminescence inhibition; Luciferin 4-monooxygenase (Photinus pyralis), P08659; actives 6.9% (n = 360,000); Potency, µM (series often up to 57.5 µM), for inactives: at the highest dose activity change, negative = inhibition, usual class: inhibitors;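 further: plate controls were vehicle for no effect and reference inhibitor for full effect; nearly all actives have a fitted effect of over 55% in size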
Target sequence (P08659 whole entry, looked up): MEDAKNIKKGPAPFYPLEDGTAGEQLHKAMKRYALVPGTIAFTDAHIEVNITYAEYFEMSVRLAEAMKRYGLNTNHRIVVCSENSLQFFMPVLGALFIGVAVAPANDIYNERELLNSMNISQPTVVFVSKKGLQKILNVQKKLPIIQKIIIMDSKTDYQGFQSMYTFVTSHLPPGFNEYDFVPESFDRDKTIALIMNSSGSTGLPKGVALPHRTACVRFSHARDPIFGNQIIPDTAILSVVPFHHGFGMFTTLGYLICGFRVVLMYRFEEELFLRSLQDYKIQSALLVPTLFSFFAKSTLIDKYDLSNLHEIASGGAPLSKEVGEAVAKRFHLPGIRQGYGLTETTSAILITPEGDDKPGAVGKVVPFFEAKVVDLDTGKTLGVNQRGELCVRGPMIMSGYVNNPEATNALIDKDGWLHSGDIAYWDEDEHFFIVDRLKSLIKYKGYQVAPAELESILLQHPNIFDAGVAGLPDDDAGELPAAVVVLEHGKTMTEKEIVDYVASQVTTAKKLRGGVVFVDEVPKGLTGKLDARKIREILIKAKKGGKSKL
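Purified P. pyralis luciferase (10nM final) with 10uM D-luciferin and 10uM ATP (Km levels) in 50mM Tris acetate pH 7.5, 10mM Mg acetate, 0.01% Tween-20, 0.05% BSA; qHTS 6-point titration, ~60 µM downward; luminescence read.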
SMN2 splice enh: qHTS Assay for Enhancers of SMN2 Splice Variant Expression; HEK293 SMN2-luciferase splicing reporter, luminescence, 30-36 h; Potency, µM (top dose mostly 46.1 µM), inactives show at the top dose activity change, positive = activation, usual class: activators; actives 2.8% (n = 210,000); further: % of control where 0% means no effect; nearly all actives have a fitted effect of over 55% in size
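HEK293 cells carry an SMN2 […]–luciferase reporter in which exon 7 inclusion puts luciferase in frame. Cells were plated 10-12 h before compound addition, then incubated 30-36 h at 37C. ONE-Glo luminescence was read; sodium butyrate at 4.5 mM final served as control.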
Numbers without * were called inactive; ! = not active in a repeat; [ ] = dose if it differs, or a comment. Shown are actives, neighbours in structure and some others; about 7.5% of the full set was active somewhere. The call rests on the fitted dose curve; in most records, active means well fitted curve in the direction sought with a large enough effect; inconclusive means small, poorly fitted or top-dose-only effect, or another doubt; inactive means no such curve, though single readings can be large; an effect the other way counts as inactive or inconclusive. Potency means the concentration at half of the fitted maximal effect.

How did CCOc1ccc(/C=N/NC(=O)c2cc3c(OC)cccc3[nH]2)cc1 do in these assays?
NPC1 promoter act: -5.1%; Rab9 promoter act: -5.1%; ELG1 genotox: 5.9%; FLuc modulator: inconclusive

What do the screens show for `CCCCCCCCCCCCCCCCCCOC[C@H](COP(=O)([O-])OCC[N+](C)(C)C)OC(C)=O`?
Luc counter: -10.0%; SMN2 splice enh: -5.8%

Results for COc1ccc(S(=O)(=O)NCc2ccc3c(c2)CCN3C(=O)c2ccccc2)cc1OC ?
FLuc modulator: -1.6%

Results for COc1ccc(C(=O)N/N=C(\C)c2cccc(NC(=O)c3ccc(F)cc3)c2)c(OC)c1 ?
NPC1 promoter act: 29.7%; Rab9 promoter act: 29.7%; ELG1 genotox: 2.7%; FLuc modulator: 4.26µM*

Results for COC(=O)c1cc2sccc2n1Cc1nc(-c2ccc(C)cc2)oc1C ?
FLuc modulator: -9.6%; SMN2 splice enh: -27.1%

Results for CCC(=O)Nc1ccc(NC(=O)C23CC4CC(CC(C4)C2)C3)cn1 ?
NPC1 promoter act: 23.2%; Luc counter: -4.1%; Rab9 promoter act: 21.4%; ELG1 genotox: inconclusive; FLuc modulator: -15.1%; SMN2 splice enh: inconclusive

What do the screens show for `CC1CCc2nc(NC(=O)c3ccc(N4C(=O)CCC4=O)cc3)sc2C1` (stereo unspecified)?
NPC1 promoter act: 3.8%; Rab9 promoter act: 13.7%; ELG1 genotox: -9.6%; FLuc modulator: 9.53µM*

Results for O=C(N/N=C/c1ccc(-c2cccc(C(F)(F)F)c2)o1)c1ccccc1O ?
NPC1 promoter act: -1.7%; Luc counter: -1.0%; Rab9 promoter act: 0.2%; ELG1 genotox: -4.7%; FLuc modulator: 2.1%; SMN2 splice enh: 2.7%

Results for CCn1c(C)c(C2N3CC4(C)CN2CC(CC)(C3)C4=O)c2ccccc21 (stereo unspecified) ?
FLuc modulator: 3.8%; SMN2 splice enh: 16.7%

How did O=C(O)c1cccc(NC(=O)c2ccc3c(c2)C(=O)N(Cc2ccco2)C3=O)c1 do in these assays?
NPC1 promoter act: 0.0%; Luc counter: -1.8%; Rab9 promoter act: -2.8%; ELG1 genotox: 1.0%; FLuc modulator: 0.953µM*

Results for Cc1cccc(C)c1NC(=O)CSc1nccn1C ?
FLuc modulator: -3.1%; SMN2 splice enh: -1.5%

How did O=C(Nc1ccc(Cl)c(Cl)c1)c1ccc(Cl)c(Cl)c1 do in these assays?
NPC1 promoter act: 3.55µM*; Rab9 promoter act: 3.55µM*; ELG1 genotox: 12.4%; FLuc modulator: 12µM*

What do the screens show for `CC1(C)CC(=O)C=C(c2cccc(Cl)c2O)C1`?
NPC1 promoter act: -2.9%; Rab9 promoter act: 0.4%; ELG1 genotox: -0.4%; FLuc modulator: 8.8%

What do the screens show for `Cc1[nH]n(-c2ccccc2)c(=O)c1N=Nc1ccccc1`?
NPC1 promoter act: inconclusive; Luc counter: -0.8%; Rab9 promoter act: inconclusive; ELG1 genotox: inconclusive; FLuc modulator: 4.78µM*; SMN2 splice enh: 14.1µM*

Results for O=C(Nc1ccc(Cl)cc1)Nc1ccccc1Sc1ncc([N+](=O)[O-])s1 ?
NPC1 promoter act: inconclusive; Rab9 promoter act: inconclusive; ELG1 genotox: inconclusive; FLuc modulator: 12µM*

How did O=C(OCCc1cc2ccccc2c(=O)o1)c1ccco1 do in these assays?
NPC1 promoter act: 0.8%; Rab9 promoter act: -4.2%; ELG1 genotox: 3.4%; FLuc modulator: 5.36µM*

Results for Cc1cccc(-c2nnc(NC(=O)c3ccco3)s2)c1 ?
NPC1 promoter act: 2.82µM*; Rab9 promoter act: 3.16µM*; ELG1 genotox: 20.6µM*; FLuc modulator: 10.7µM*

What do the screens show for `CCC(=O)NC1=C(NC(C)c2ccccc2)C(=O)c2ccccc2C1=O` (stereo unspecified)?
NPC1 promoter act: 3.3%; Luc counter: -1.0%; Rab9 promoter act: -1.1%; ELG1 genotox: -2.9%; FLuc modulator: -3.3%; SMN2 splice enh: -11.8%

Results for Cc1nnc(NC(=O)c2ccc3c(c2)C(=O)N(CC2CCCO2)C3=O)s1 (stereo unspecified) ?
NPC1 promoter act: -1.9%; Luc counter: 0.6%; Rab9 promoter act: 1.7%; ELG1 genotox: 7.0%; FLuc modulator: 5.36µM*; SMN2 splice enh: -2.8%

What do the screens show for `COc1ccc(-c2nnn(Cc3ccccc3F)n2)cc1`?
NPC1 promoter act: 3.55µM*; Luc counter: 0.0%; Rab9 promoter act: 3.16µM*; ELG1 genotox: inconclusive; FLuc modulator: 10.7µM*; SMN2 splice enh: 15.8µM*

Results for Cc1c(C(=O)O)sc2nc(/C=C/c3cccc(O)c3)[nH]c(=O)c12 ?
NPC1 promoter act: -11.7%; Rab9 promoter act: -7.0%[1.84 µM]; ELG1 genotox: 0.5%; FLuc modulator: 16.9µM*

What do the screens show for `CN(C)/C=N/C(=S)Nc1ccc(Cl)c(Cl)c1`?
NPC1 promoter act: 17.9%; Luc counter: -6.2%; Rab9 promoter act: 24.4%; ELG1 genotox: inconclusive; FLuc modulator: 16.9µM*; SMN2 splice enh: 13.1%

Results for CCC(=O)N1CCc2cc(Br)cc(S(=O)(=O)N(CC)Cc3ccccc3)c21 ?
FLuc modulator: 5.3%; SMN2 splice enh: 6.5%

How did COc1ccc(C(=O)Nc2nnc(S(=O)(=O)N3CCC(C)CC3)s2)cc1OC do in these assays?
NPC1 promoter act: -1.0%; Rab9 promoter act: -1.5%; ELG1 genotox: -0.9%; FLuc modulator: 3.38µM*!

Results for COc1cccc(N2C(=O)C(CC(=O)Nc3ccc(Cl)cc3)N(Cc3ccc4c(c3)OCO4)C2=O)c1 (stereo unspecified) ?
FLuc modulator: -3.2%; SMN2 splice enh: 8.0%

Results for COc1ccc(-n2c(=S)[nH]c3sc4c(c3c2=O)CCN(C)C4)cc1 ?
NPC1 promoter act: -4.1%; Rab9 promoter act: -0.3%; ELG1 genotox: 0.4%; FLuc modulator: -3.1%

Results for Cc1cccc(-n2ncc3c(NCc4ccccc4)ncnc32)c1 ?
NPC1 promoter act: -16.4%; Luc counter: -2.6%; Rab9 promoter act: -3.9%; ELG1 genotox: 18.4µM*; FLuc modulator: -17.4%; SMN2 splice enh: 10µM*

Results for Cc1ccc(/C(O)=C/C(=O)C(=O)NC23CC4CC(CC(C4)C2)C3)cc1 ?
NPC1 promoter act: inconclusive; Rab9 promoter act: 3.16µM*; ELG1 genotox: 5.9%; FLuc modulator: 16.9µM*

What do the screens show for `CC(=O)Cn1cnc2c(cnn2-c2ccc(C)c(C)c2)c1=O`?
NPC1 promoter act: 3.16µM*; Rab9 promoter act: 1.58µM*; ELG1 genotox: inconclusive; FLuc modulator: 23.9µM*
